Laboratory results: PubChem BioAssay (Tox21)
Inconclusive results are not listed. Where a call stands in place of a potency, no number is given. Calls of active or inactive are those of the source. The call rests on the fitted dose curve; in most records, active means well fitted cell-killing curve with a large enough effect in the repeat runs; inconclusive means weak or mixed curves, or effect the other way; inactive means flat fitted curve, though single readings scatter.

Assay: cAMP Responsive Elements (CRE) small molecule antagonists, cell-based qHTS assay: qHTS cell viability counter screen (AID 2060913); further: nearly all actives have a fitted effect of over 40% in size; further: potency means the concentration at half of the fitted maximal effect
Settings: CRE-bla HEK293T viability, CellTiter-Glo luminescence, 5 h; series mostly up to 92.4 µM
Method in brief: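 Cytotoxicity counter screen multiplexed with the CRE-bla antagonist read: HEK293T cells in DMEM with dialyzed FBS and 25 mM HEPES were treated 3 hrs under 0.25 uM final NKH477, then viability measured by CellTiter-Glo luminescence.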

SMILES	Potency
CCOC(=O)C(=O)CCCCCCl	inactive
CC(C)OC(=O)c1ccccc1	inactive
O=C(Cl)c1ccc(Cl)cc1Cl	inactive
C[Si](C)(C)O[Si](O)(O)O	inactive
CC1(O)CSC(C)(O)CS1 (stereo not given)	inactive
FC(F)(F)C(Cl)Br (stereo not given)	inactive
CCCCOCCOC(=O)c1ccccc1C(=O)OCCOCCCC	inactive
Cc1c(C)c2c(c(C)c1O)CCC(C)(COc1ccc(CC3SC(=O)NC3=O)cc1)O2 (stereo not given)	inactive
COC(=O)c1ccccc1	inactive
CCCCCC(C)N (stereo not given)	inactive
CC(=O)OC[C@H]1O[C@@](COC(C)=O)(O[C@H]2O[C@H](COC(C)=O)[C@@H](OC(C)=O)[C@H](OC(C)=O)[C@H]2OC(C)=O)[C@@H](OC(C)=O)[C@@H]1OC(C)=O	inactive
CC(C)C1CCC(O)CC1 (stereo not given)	inactive
CCC1CCCCC1	inactive
CC(C)C[C@H]1C(=O)N2CCC[C@H]2[C@]2(O)O[C@](NC(=O)[C@@H]3C=C4c5cccc6[nH]c(Br)c(c56)C[C@H]4N(C)C3)(C(C)C)C(=O)N12	inactive
CCO/C([O-])=N/c1c[n+](N2CCOCC2)no1	inactive
CS(=O)(=O)c1ccc(-c2cn3ccccc3n2)cc1	26.6 µM (active)
Nc1[nH]c(=O)ncc1F	inactive
c1ccc2cc(Nc3ccc(Nc4ccc5ccccc5c4)cc3)ccc2c1	inactive
Nc1nc2ccc([N+](=O)[O-])cc2s1	inactive
CN(c1nccc(=O)[nH]1)C1CCN(c2nc3ccccc3n2Cc2ccc(F)cc2)CC1	inactive

SMILES	Potency
CC1COc2c(N3CCN(C)CC3)c(F)cc3c(=O)c(C(=O)O)cn1c23 (stereo not given)	inactive
c1ccc(CNCc2ccccc2)cc1	inactive
CC(CC(=O)Cl)CC(C)(C)C (stereo not given)	inactive
Fc1ccc([C@@H]2CCNC[C@H]2COc2ccc3c(c2)OCO3)cc1	inactive
CCc1cnc(C(=O)O)c(C(=O)O)c1	inactive
CN(C)CCOc1ccccc1Cc1ccccc1	inactive
CCOC(=O)CC(=O)C(=O)OCC	inactive
CCCCCc1cccc(=O)o1	inactive
CC[N+](C)(CC)CCOC(=O)C(O)(c1ccccc1)C1CCCCC1 (stereo not given)	inactive
CC(C)(C)c1ccc(C(=O)O)cc1	inactive
CCCCCCCN	inactive
O=C(O)c1ccc(-n2nc(-c3ccccc3O)nc2-c2ccccc2O)cc1	inactive
CCOC(=O)CCC(C)=O	inactive
CCCCCCCCCCCCCBr	inactive
CCCCN(CCO)CCCC	inactive
CC(=O)OCC(=O)[C@@]1(O)CC[C@H]2[C@@H]3CCC4=CC(=O)CC[C@]4(C)[C@H]3C(=O)C[C@@]21C	inactive
CO[Si](CCCS)(OC)OC	inactive
NNc1ccc(C(=O)O)cc1	inactive
C[C@]12C(=O)OC(=O)[C@H]1[C@H]1C=C[C@@H]2C1	inactive
O=C=NC1CCC(CC2CCC(N=C=O)CC2)CC1 (stereo not given)	inactive

Assay: cAMP Responsive Elements (CRE) small molecule agonists, cell-based qHTS assay: qHTS cell viability counter screen (AID 2060914);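 further: viability read after 3 h of compound exposure; nearly all actives have a fitted effect of over 50% in size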
Settings: CRE-bla HEK293T viability, CellTiter-Glo luminescence, 5 h; series mostly up to 92.4 µM
Method in brief: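 Cytotoxicity counter screen multiplexed with the CRE-bla reporter assay in HEK 293T cells: 3 h compound exposure at 37 °C, followed by CellTiter-Glo luminescence measured in the same wells.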

SMILES	Potency
CCOC(=O)C(=O)CCCCCCl	inactive
CC(C)OC(=O)c1ccccc1	inactive
O=C(Cl)c1ccc(Cl)cc1Cl	inactive
C[Si](C)(C)O[Si](O)(O)O	inactive
CC1(O)CSC(C)(O)CS1 (stereo not given)	inactive
FC(F)(F)C(Cl)Br (stereo not given)	inactive
CCCCOCCOC(=O)c1ccccc1C(=O)OCCOCCCC	inactive
Cc1c(C)c2c(c(C)c1O)CCC(C)(COc1ccc(CC3SC(=O)NC3=O)cc1)O2 (stereo not given)	inactive
COC(=O)c1ccccc1	inactive
CCCCCC(C)N (stereo not given)	inactive
CC(=O)OC[C@H]1O[C@@](COC(C)=O)(O[C@H]2O[C@H](COC(C)=O)[C@@H](OC(C)=O)[C@H](OC(C)=O)[C@H]2OC(C)=O)[C@@H](OC(C)=O)[C@@H]1OC(C)=O	inactive
CC(C)C1CCC(O)CC1 (stereo not given)	inactive
CCC1CCCCC1	inactive
CC(C)C[C@H]1C(=O)N2CCC[C@H]2[C@]2(O)O[C@](NC(=O)[C@@H]3C=C4c5cccc6[nH]c(Br)c(c56)C[C@H]4N(C)C3)(C(C)C)C(=O)N12	inactive
CCO/C([O-])=N/c1c[n+](N2CCOCC2)no1	inactive
CS(=O)(=O)c1ccc(-c2cn3ccccc3n2)cc1	inactive
Nc1[nH]c(=O)ncc1F	inactive
c1ccc2cc(Nc3ccc(Nc4ccc5ccccc5c4)cc3)ccc2c1	inactive
Nc1nc2ccc([N+](=O)[O-])cc2s1	inactive
CN(c1nccc(=O)[nH]1)C1CCN(c2nc3ccccc3n2Cc2ccc(F)cc2)CC1	inactive

SMILES	Potency
CC1COc2c(N3CCN(C)CC3)c(F)cc3c(=O)c(C(=O)O)cn1c23 (stereo not given)	inactive
c1ccc(CNCc2ccccc2)cc1	inactive
CC(CC(=O)Cl)CC(C)(C)C (stereo not given)	inactive
Fc1ccc([C@@H]2CCNC[C@H]2COc2ccc3c(c2)OCO3)cc1	inactive
CCc1cnc(C(=O)O)c(C(=O)O)c1	inactive
CN(C)CCOc1ccccc1Cc1ccccc1	inactive
CCOC(=O)CC(=O)C(=O)OCC	inactive
CCCCCc1cccc(=O)o1	inactive
CC[N+](C)(CC)CCOC(=O)C(O)(c1ccccc1)C1CCCCC1 (stereo not given)	inactive
CC(C)(C)c1ccc(C(=O)O)cc1	inactive
CCCCCCCN	inactive
O=C(O)c1ccc(-n2nc(-c3ccccc3O)nc2-c2ccccc2O)cc1	inactive
CCOC(=O)CCC(C)=O	inactive
CCCCCCCCCCCCCBr	inactive
CCCCN(CCO)CCCC	inactive
CC(=O)OCC(=O)[C@@]1(O)CC[C@H]2[C@@H]3CCC4=CC(=O)CC[C@]4(C)[C@H]3C(=O)C[C@@]21C	inactive
CO[Si](CCCS)(OC)OC	inactive
NNc1ccc(C(=O)O)cc1	inactive
C[C@]12C(=O)OC(=O)[C@H]1[C@H]1C=C[C@@H]2C1	inactive
O=C=NC1CCC(CC2CCC(N=C=O)CC2)CC1 (stereo not given)	inactive
